# Measurements reported in publication PMC5540273 (PLoS ONE, 2017).
# How the values were obtained:
# Settings in all cases: concentration: 1 μM, replicates: in singlicate; n = 1
# MAPKAPK5 = system: MAPKAPK5
# MARK1 = system: MARK1
# MARK2 = system: MARK2
# MARK3 = system: MARK3
# MARK4 = system: MARK4
# MAST1 = system: MAST1
# MEK1 = system: T1, MEK1
# T1 construct: gene MAP2K1
# MEK2 = system: T2, MEK2
# T2 construct: gene MAP2K2
# MEK3 = system: T3, MEK3
# T3 construct: gene MAP2K3
# MEK4 = system: T4, MEK4
# T4 construct: gene MAP2K4
# MEK5 = system: T5, MEK5
# T5 construct: gene MAP2K5
# MEK6 = system: T6, MEK6
# T6 construct: gene MAP2K6
# MELK = system: MELK
# MERTK = system: MERTK
# MET = system: MET
# MINK = system: T7, MINK
# T7 construct: gene MINK1
# MKK7 = system: MKK7
# MKNK1 = system: MKNK1
# MKNK2 = system: MKNK2
# MLCK = system: T8, MLCK
# T8 construct: gene MYLK3
# 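Note: KINOMEscan kinase panel screen.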
Compound,%Inh (MAPKAPK5),%Inh (MARK1),%Inh (MARK2),%Inh (MARK3),%Inh (MARK4),%Inh (MAST1),%Inh (MEK1),%Inh (MEK2),%Inh (MEK3),%Inh (MEK4),%Inh (MEK5),%Inh (MEK6),%Inh (MELK),%Inh (MERTK),%Inh (MET),%Inh (MINK),%Inh (MKK7),%Inh (MKNK1),%Inh (MKNK2),%Inh (MLCK)
Cc1cccc(NC(=O)Nc2ccc(Oc3ncnc4ccn(C)c34)cc2)c1,0%,0%,0%,6%,0%,0%,0%,29%,5%,0%,25%,0%,0%,9%,19%,3%,0%,3%,88%,0%
COc1cccc(NC(=O)NC2CCN(c3ccnc(Nc4cc(OC)c(OC)c(OC)c4)n3)C2)c1 (stereo not drawn) [GSK1379763],0%,0%,0%,0%,0%,0%,0%,9%,8%,12%,99.9%,0%,0%,15%,0%,0%,0%,36%,65%,0%
COc1cc(Nc2nccc(-c3c(-c4cccc(NC(=O)c5c(F)cccc5F)c4)nn4ccccc34)n2)cc(OC)c1OC [GSK323521],3%,6%,0%,51%,17%,0%,4%,0%,0%,41%,79%,3%,3%,59%,58%,8%,32%,7%,22%,9%
Cl.Cl.NCC(C(=O)Nc1cc(Br)c(-c2ccnc3[nH]ccc23)s1)c1ccccc1 (stereo not drawn) [GSK1269851],0%,0%,55%,0%,0%,13%,1%,0%,50%,11%,20%,0%,45%,19%,0%,8%,0%,13%,99.1%,98.7%
CSc1cccc2c(-c3ccncn3)c(-c3ccc(F)cc3)nn12 [GW514786],0%,0%,0%,0%,0%,0%,0%,0%,0%,4%,15%,0%,20%,39%,23%,5%,0%,14%,1%,0%
Cn1cc(-c2ccc3c(c2)CCN3C(=O)Cc2cccc(F)c2)c2c(N)ncnc21 [GSK2603358],0%,69%,0%,0%,34%,5%,15%,0%,0%,26%,99.9%,0%,9%,49%,61%,0%,32%,2%,21%,16%
Nc1ncc(-c2ccc3nccc(-c4ccncc4)c3c2)cc1S(=O)(=O)N1CCOCC1 [GSK1627798],0%,0%,0%,0%,0%,0%,0%,0%,24%,52%,15%,0%,0%,12%,0%,10%,5%,0%,3%,0%
CN1CCN(Cc2cccc(-c3ccc4c(Nc5ccc(Oc6ccccc6)cc5)ccnc4c3)c2)CC1 [GW578342],0%,0%,5%,0%,0%,47%,54%,55%,0%,9%,100%,0%,16%,0%,5%,9%,7%,8%,51%,1%
COc1cccc(C2=C(Nc3ccc(Cl)c(C(=O)O)c3)C(=O)NC2=O)c1 [SB-390769],0%,0%,0%,0%,13%,0%,0%,0%,0%,97.4%,18%,0%,7%,0%,8%,100%,18%,4%,5%,100%
